ERb SRC1 inh: blocks coactivator binding to human estrogen receptor beta. TR-FRET ER-beta LBD / SRC1-Cy5 peptide binding; receptor agonist-loaded with 1 µM estradiol. inhibition, % at 25.6 µM. hit rate 1.3% among 86,000;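 active means compounds whose percent inhibition of the receptor-coactivator binding signal exceeds about 50% in the single-dose screen, limit read from the data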;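 further: 0% = receptor plus peptide wells without compound and 100% = peptide-only wells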
ERa SRC1 inh: blocks coactivator binding to human estrogen receptor alpha; TR-FRET ER-alpha LBD / SRC-1 peptide, estradiol-bound; inhibition, % at 25.6 µM; hit rate 1.7% among 86,000; in the data active means inhibition above about 50%;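 further: 0% = receptor plus peptide control and 100% = peptide only without receptor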
Target sequence (P03372 whole entry, looked up, the tested form may be a part): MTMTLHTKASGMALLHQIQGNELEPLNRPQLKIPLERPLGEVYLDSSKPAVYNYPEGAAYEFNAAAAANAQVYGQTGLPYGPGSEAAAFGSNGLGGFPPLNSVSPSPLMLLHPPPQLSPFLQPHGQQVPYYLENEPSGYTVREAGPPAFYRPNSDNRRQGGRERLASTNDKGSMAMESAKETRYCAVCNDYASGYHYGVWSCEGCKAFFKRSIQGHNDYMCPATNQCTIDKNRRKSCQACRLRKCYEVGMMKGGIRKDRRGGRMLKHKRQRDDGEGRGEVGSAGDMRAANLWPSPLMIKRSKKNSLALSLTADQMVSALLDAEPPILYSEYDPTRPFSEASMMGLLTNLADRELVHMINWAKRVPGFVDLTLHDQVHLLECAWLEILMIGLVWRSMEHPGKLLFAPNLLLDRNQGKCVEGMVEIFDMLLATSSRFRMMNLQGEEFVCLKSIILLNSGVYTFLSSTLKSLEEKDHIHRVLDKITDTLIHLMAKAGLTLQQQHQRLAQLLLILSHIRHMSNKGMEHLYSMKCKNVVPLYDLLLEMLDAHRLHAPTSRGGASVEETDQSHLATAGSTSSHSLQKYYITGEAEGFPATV
Candida biofilm: kills Candida albicans biofilms. C. albicans biofilm + clotrimazole, Alamar Blue. inhibition, % at 6 µM. hit rate 0.14% among 85,000;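 active means inhibition above 20%; inactive means inhibition below 20%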;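 further: preformed 24 hr biofilms exposed to compound for 48 hr; 0% = biofilm without compound and 100% = blank killed by clotrimazole plus chlorhexidine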
HePTP inhibitor: human HePTP phosphatase inhibition | P35236 | recombinant HePTP phosphatase activity, OD absorbance | inhibition, % at 20 µM | hit rate 0.64% among 110,000 | AID 521; in the data active means inhibition above about 50%;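 further: plate controls were vehicle for no effect and reference inhibitor for full effect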
ERa coact pot: ER-alpha (human) coactivator binding potentiation | coactivator binding (% of control), % at 25.6 µM | TR-FRET ERalpha-LBD/SRC-Cy5 coactivator binding, 2 h; 100 = basal binding, no effect | hit rate 1.3% among 86,000 | P03372 | AID 639; in the data active means activity above about 200%;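 further: binding measured in presence of low estradiol as agonist stimulus; 0% = peptide alone without receptor and 100% = receptor with peptide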
Smad3 inh: inhibitors of human Smad3 transcription factor binding; P84022; TR-FRET Smad3/Dy647-FoxH1 peptide binding, europium anti-His; inhibition, % at 25 µM; hit rate 0.29% among 88,000; AID 630;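 active means compounds that reduce the energy-transfer binding signal between the protein and its labelled peptide by more than half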;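 further: 0% = Smad3 plus labelled peptide maximal FRET and 100% = peptide-only background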
An asterisk follows results filed as active; . = no result given; [ ] = dose if it differs, or a comment. Hits are enriched below; roughly 2.9% of the tested compounds scored in any of these assays.

SMILES | ERb SRC1 inh | ERa SRC1 inh | Candida biofilm | HePTP inhibitor | ERa coact pot | Smad3 inh
CCOC(=O)C1=C(O)/C(=C/c2ccc(CNC(=O)C(=O)Nc3ccc(C)cc3)o2)N=C1C | 46.9 | 55.0*[fluorescence artefact?] | 0.7 | 15.5 | 110.3 | 8.5
CCc1nc(SCC(=O)Nc2c(C)nn(C)c2C)c2cnn(-c3ccccc3)c2n1 | 16.5 | 47.8 | 4.7 | . | 93.0 | 6.0
COc1ccc(/C=N/NS(=O)(=O)c2ccc(C)cc2)cc1OCc1ccccc1 | . | . | . | -10.2 | . | .
CCOC(=O)c1c(NC(=O)c2cccs2)sc2c1CCC(C)C2 (stereo not drawn) | . | . | . | -5.2 | . | .
O=C(Oc1cccc(-c2cnc3ccccc3n2)c1)c1cccc(S(=O)(=O)N2CCOCC2)c1 | . | . | . | 7.4 | . | .
N=c1c(C(=O)NCc2ccco2)cc2c(=O)n3ccccc3nc2n1CC1CCCO1 (stereo not drawn) | 44.1 | 37.3 | 6.0 | . | 67.3 | 5.9
O=C(Nc1cccc2ccccc12)c1ccccc1[N+](=O)[O-] | . | . | . | -2.4 | . | .
O=C1/C(=C/c2ccc(-c3ccc([N+](=O)[O-])cc3)o2)SC(=S)N1Cc1ccco1 | . | . | . | 63.6* | . | .
CCOc1cc(N2CCOCC2)c(OCC)cc1NC(=O)COc1ncnc2ccc(Br)cc12 | 27.0 | 54.3*[fluorescence artefact?] | 5.2 | . | 77.5 | 1.9
O=C(Cc1cccc2ccccc12)N/N=C/c1cccc(Br)c1 | . | . | . | 7.7 | . | .
CCn1cc(C(=O)Nc2ccc(-n3cnnn3)c(OC)c2)c(=O)c2ccc(C)nc21 | -0.6 | -45.9 | 9.3 | 6.8 | 337.1*[fluorescence artefact?] | 3.4
O=c1oc2ccc3ccccc3c2cc1-c1nnc(-c2ccccc2)o1 | 19.9 | 65.2*[fluorescence artefact?] | 1.5 | -4.7 | 67.7 | 17.6
Cc1[nH]c2ccc(-c3nnc(SCC(=O)c4ccc(F)cc4)o3)cc2c1C | 54.9*[fluorescence artefact?] | 64.5*[fluorescence artefact?] | 4.6 | 7.3 | 126.0 | -23.1
CC1=C(C#N)c2nc(N)c(C#N)c(C)c2/C1=C/c1ccc(-c2ccc(C(=O)O)c(Cl)c2)o1 | . | . | . | 102.0* | . | .
O=C(N=Nc1c(O)[nH]c2ccc([N+](=O)[O-])cc12)c1ccc2c(c1)OCO2 | . | . | . | 102.1* | . | .
C/C(N)=C(/C#N)C(=O)CSc1nnc(COc2ccccc2Cl)o1 | 59.3* | 58.4* | 3.0 | 8.0 | 76.7 | 14.3
N#CC(C#N)=Cc1ccc(-c2cc(Cl)ccc2Cl)o1 | . | . | . | -11.9 | . | .
COc1cc(CCC(=O)OCC(=O)Nc2ncc(Cl)cc2Cl)cc(OC)c1OC | 58.7* | 55.6*[fluorescence artefact?] | -2.0 | -2.7 | 21.6 | 7.4
Nc1c(C(=O)NCc2ccc3c(c2)OCO3)c2nc3ccccc3nc2n1CCCN1CCOCC1 | -10.1 | -15.5 | -1.5 | 3.1 | 94.2 | 19.1
C/C(=N\NC(=O)c1[nH]nc2c1CCc1ccccc1-2)c1ccccc1O | . | . | . | 4.9 | . | .
O=C(c1cccnc1)N1CCN(c2cccc(Cl)c2)CC1 | . | . | . | 5.9 | . | .
O=C(CN1C(=O)NC2(CCCC2)C1=O)Nc1cccc(-c2nnc3n2CCCCC3)c1 | 4.8 | -6.5 | -2.3 | 10.8 | 106.1 | 1.7
CCN(CC)CCNC1=CC(=O)OC12CCCCC2 | -4.0 | 31.0 | 3.5 | . | 105.7 | 1.9
COC(=O)c1ccc(C(=O)OC)c(NC(=O)c2cc(Cl)ccc2Cl)c1 | . | . | . | 102.1* | . | .
C=CCc1cccc(/C=N/n2cnnc2)c1O | . | . | . | 3.4 | . | .
SMILES | ERb SRC1 inh | ERa SRC1 inh | Candida biofilm | HePTP inhibitor | ERa coact pot | Smad3 inh
O=C1/C(=C/c2ccc(Br)o2)SC(=S)N1Cc1ccccc1 | . | . | . | 56.0* | . | .
CCn1c(CCNC(=O)c2ccc(F)cc2)nc2ccccc21 | -10.0 | -4.7 | 9.4 | . | 112.3 | -11.8
O=C1OC(c2ccc(Cl)cc2)=C/C1=C\c1ccco1 | . | . | . | 50.8* | . | .
CCOC(=O)c1[nH]c(C)c(C(=O)N2CCN(C(=O)OCC)CC2)c1CC | -3.7 | 99.1*[fluorescence artefact?] | 5.6 | 4.9 | 113.7 | 4.7
O=C1N=C(c2ccccc2)S/C1=C\c1cccs1 | 22.5 | 56.6*[fluorescence artefact?] | -0.1 | . | 111.8 | 0.9
CC(C)NC(=O)C(=O)NN=C1CCCC1 | . | . | . | -5.7 | . | .
Nc1c(C(=O)NCCN2CCOCC2)c2nc3ccccc3nc2n1-c1ccccc1 | -25.1 | -32.1 | 5.9 | 0.0 | 109.5 | 3.3
CC(C)OC(=O)c1c(-c2ccc(C(C)C)cc2)csc1N | . | . | . | -2.6 | . | .
CCNC(=O)NC(=O)COc1ccccc1C#N | -23.9 | -24.9 | -3.6 | 3.7 | 332.1*[fluorescence artefact?] | -9.6
Cc1ccccc1OCCNc1cc(N2CCOCC2)ccc1[N+](=O)[O-] | . | . | . | -10.3 | . | .
CCCCN(C(=O)NC(=O)Nc1cc(C)ccc1C)S(C)(=O)=O | 91.0*[fluorescence artefact?] | -0.1 | 9.3 | 7.1 | 104.2 | 3.2
Cc1ccc2nc(/C(C#N)=C\c3ccc(N4CCCCC4)c([N+](=O)[O-])c3)[nH]c2c1 | 35.7 | 82.0* | 4.4 | 7.6 | 73.7 | 6.1
Cc1noc(C)c1COC(=O)c1ccc2c(c1)OCCO2 | 0.3 | 2.6 | 5.7 | 7.6 | 104.7 | 1.4
COc1ccccc1S(=O)(=O)Cc1ccc(C(=O)N2CCCC2)o1 | -12.5 | 6.9 | 6.5 | 4.5 | 208.4* | 0.4
O=S(=O)(c1ccc(Br)cc1Br)n1cnc2ccccc21 | . | . | . | 7.3 | . | .
Oc1c(Cl)cc(Cl)c2c1NCCC2 | 69.6*[fluorescence artefact?] | 89.0*[fluorescence artefact?] | 9.5 | 3.6 | 32.5 | -3.4
Clc1ccsc1-c1csc(-c2cccnc2)n1 | -7.2 | 1.6 | 2.5 | . | 115.2 | 9.2
Cc1nnc2sc(-c3ccc(NC(=O)c4cccnc4)cc3)nn12 | -1.4 | 3.0 | 12.2 | 4.5 | 80.9 | -7.6
COc1ccccc1OCc1nnc(SCC(=O)c2cc(Cl)ccc2OC)o1 | -3.1 | 0.7 | 0.1 | 3.7 | 321.9*[fluorescence artefact?] | 3.3
O=C(COc1ccccc1[N+](=O)[O-])Nc1ccc(Br)cn1 | . | . | . | -2.2 | . | .
O=C(Nc1nc2ccc(Cl)cc2s1)c1ccccc1F | . | . | . | 4.7 | . | .
CCN1C(=O)/C(=C\c2ccc(-c3ccc([N+](=O)[O-])cc3)o2)SC1=S | . | . | . | -19.1 | . | .
COc1ccc(S(=O)(=O)NC(C(C)C)C(C)C)cc1OC | -7.5 | -3.8 | 3.3 | -3.5 | 129.4 | -3.9
Cn1c(CSc2nc3ccccc3s2)nc2ccccc21 | 6.9 | 4.2 | 6.4 | -8.2 | 282.2*[fluorescence artefact?] | 1.8
COc1ccc(OCCOCCN2CCOCC2)cc1 | 3.4 | -3.3 | 2.9 | . | 99.4 | 3.5
SMILES | ERb SRC1 inh | ERa SRC1 inh | Candida biofilm | HePTP inhibitor | ERa coact pot | Smad3 inh
c1ccc2c(c1)nc(Nc1ccc3c(c1)OCO3)c1nnnn12 | 23.4 | 56.5*[fluorescence artefact?] | 5.1 | 0.7 | 98.2 | 7.9
O=C(NC(=S)Nc1ccccc1O)c1ccccc1 | . | . | . | -4.7 | . | .
CCCOC(=O)c1ccc(NC(=O)c2cn(CC)c3nc(C)ccc3c2=O)cc1 | 44.2 | 47.8 | 6.4 | . | 274.7*[fluorescence artefact?] | 60.8*[fluorescence artefact?]
O=C(CCOc1ccccc1)Nc1cccc([N+](=O)[O-])c1 | . | . | . | 91.8* | . | .
COc1ccc(Br)cc1C(=O)Nc1cccc(-c2nnc(-c3ccco3)o2)c1 | 52.8*[fluorescence artefact?] | 69.0*[fluorescence artefact?] | 2.1 | . | 115.1 | -6.0
COc1ccc(C)cc1NC(=O)c1ccoc1C | 14.3 | 3.5 | 7.0 | 8.4 | 71.0 | 7.0
